From the supplement of paper PMC11732987, “Enantioselective OTUD7B fragment discovery through chemoproteomics screening and high-throughput optimisation” (Communications Chemistry, 2025)

Key:
Assay in all cases: log2 ratio of Biotin-Ahx-Ub-VS probe labelling (fragment/DMSO); higher = less target engagement (more negative = stronger competition), active = hit call of the paper (q ≤ 0.05, log2 ratio ≤ -1)
Details in all cases: compound concentration: 200 uM; treatment time: 3 h
USP34 = USP34 (UniProt Q70CQ2)
Method in brief: (§1)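 HEK293T lysate in Tris/CHAPS/IGEPAL buffer with protease inhibitors (495 µg per sample) was given fragment at 200 µM or vehicle for 3 h, in triplicate. It then received Biotin-Ahx-Ub-VS at 0.5 µM final for 1 h. Labelled DUBs were NeutrAvidin-enriched, digested with LysC and trypsin, and run by diaPASEF LC-MS/MS. Values are average log2 fragment/vehicle ratios by unpaired t-test on global-median-normalised Spectronaut quantities of proteins with ≥2 unique peptides.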

USP36 = biological target: T1, USP36 (UniProt Q9P275)
T1 sequence (whole entry): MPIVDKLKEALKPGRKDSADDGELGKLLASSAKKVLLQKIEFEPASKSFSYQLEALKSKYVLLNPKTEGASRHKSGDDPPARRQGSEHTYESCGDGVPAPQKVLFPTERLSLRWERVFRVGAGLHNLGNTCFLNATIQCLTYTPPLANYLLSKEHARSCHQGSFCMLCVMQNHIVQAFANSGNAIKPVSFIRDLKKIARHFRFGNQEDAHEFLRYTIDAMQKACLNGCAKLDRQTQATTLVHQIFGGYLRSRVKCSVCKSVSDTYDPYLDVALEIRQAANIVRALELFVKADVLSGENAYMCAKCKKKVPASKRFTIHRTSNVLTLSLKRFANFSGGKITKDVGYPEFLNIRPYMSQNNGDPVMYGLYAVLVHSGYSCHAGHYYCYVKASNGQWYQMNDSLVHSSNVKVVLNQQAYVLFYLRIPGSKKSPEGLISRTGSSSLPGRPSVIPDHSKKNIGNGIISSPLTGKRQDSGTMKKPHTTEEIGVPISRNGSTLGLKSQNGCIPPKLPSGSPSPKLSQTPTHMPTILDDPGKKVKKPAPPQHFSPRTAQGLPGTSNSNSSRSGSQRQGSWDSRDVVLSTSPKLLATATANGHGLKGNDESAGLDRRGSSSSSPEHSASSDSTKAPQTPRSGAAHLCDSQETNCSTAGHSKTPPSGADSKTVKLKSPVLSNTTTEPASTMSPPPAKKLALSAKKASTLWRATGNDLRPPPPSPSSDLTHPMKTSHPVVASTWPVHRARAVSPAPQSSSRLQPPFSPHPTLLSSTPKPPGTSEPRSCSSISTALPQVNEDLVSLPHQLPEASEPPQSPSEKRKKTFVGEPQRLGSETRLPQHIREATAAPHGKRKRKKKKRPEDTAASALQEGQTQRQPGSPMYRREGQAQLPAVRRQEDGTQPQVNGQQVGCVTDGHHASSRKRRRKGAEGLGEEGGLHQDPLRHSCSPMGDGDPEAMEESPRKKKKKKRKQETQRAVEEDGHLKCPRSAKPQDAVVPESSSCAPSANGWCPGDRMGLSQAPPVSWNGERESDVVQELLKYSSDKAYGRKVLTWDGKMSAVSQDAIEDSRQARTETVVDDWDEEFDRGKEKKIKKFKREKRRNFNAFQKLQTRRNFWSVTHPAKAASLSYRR
Method in brief: as §1

USP38 = biological target: T2, USP38 (UniProt Q8NB14)
T2 sequence (whole entry): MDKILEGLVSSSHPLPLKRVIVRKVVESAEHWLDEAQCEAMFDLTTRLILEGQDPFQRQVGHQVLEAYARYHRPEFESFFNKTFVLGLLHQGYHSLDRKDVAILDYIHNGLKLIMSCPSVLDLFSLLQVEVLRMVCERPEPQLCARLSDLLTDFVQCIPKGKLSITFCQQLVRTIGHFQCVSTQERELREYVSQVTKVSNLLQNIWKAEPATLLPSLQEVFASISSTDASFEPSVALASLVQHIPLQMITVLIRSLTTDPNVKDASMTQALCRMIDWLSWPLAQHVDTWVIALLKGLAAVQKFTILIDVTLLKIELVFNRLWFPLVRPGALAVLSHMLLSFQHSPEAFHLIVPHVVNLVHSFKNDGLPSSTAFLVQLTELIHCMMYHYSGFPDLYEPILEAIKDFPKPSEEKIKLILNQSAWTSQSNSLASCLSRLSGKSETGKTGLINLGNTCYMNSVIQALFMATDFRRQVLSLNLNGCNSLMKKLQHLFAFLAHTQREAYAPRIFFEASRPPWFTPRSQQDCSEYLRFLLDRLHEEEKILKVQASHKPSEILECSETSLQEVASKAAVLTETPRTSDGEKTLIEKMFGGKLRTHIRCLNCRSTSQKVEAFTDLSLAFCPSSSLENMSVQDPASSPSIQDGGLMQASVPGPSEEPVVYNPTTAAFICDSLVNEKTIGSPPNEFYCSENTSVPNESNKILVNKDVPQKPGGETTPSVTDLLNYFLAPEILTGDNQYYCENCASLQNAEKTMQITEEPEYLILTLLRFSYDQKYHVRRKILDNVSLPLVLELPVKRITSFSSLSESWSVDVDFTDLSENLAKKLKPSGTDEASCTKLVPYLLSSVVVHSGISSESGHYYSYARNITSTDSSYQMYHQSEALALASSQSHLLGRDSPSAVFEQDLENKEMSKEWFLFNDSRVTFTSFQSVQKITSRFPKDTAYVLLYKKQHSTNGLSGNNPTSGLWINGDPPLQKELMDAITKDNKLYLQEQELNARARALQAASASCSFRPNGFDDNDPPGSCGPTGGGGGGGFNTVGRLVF
Method in brief: as §1

USP39 = biological target: T3, USP39 (UniProt Q53GS9)
T3 sequence (whole entry): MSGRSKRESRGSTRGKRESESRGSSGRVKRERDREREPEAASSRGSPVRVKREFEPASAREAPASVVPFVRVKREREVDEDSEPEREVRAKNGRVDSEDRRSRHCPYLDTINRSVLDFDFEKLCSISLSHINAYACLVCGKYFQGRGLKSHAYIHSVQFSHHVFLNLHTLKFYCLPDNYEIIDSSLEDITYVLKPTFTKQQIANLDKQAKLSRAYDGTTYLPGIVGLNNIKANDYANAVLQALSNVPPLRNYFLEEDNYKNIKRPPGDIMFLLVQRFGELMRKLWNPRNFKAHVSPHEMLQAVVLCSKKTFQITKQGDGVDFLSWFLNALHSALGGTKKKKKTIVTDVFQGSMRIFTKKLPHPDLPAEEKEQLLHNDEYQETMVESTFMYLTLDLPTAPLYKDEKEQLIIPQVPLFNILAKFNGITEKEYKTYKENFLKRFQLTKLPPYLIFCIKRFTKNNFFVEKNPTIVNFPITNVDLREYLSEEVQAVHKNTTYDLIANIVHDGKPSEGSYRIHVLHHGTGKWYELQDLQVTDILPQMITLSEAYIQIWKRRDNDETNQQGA
Method in brief: as §1

USP4 = biological target: T4, USP4 (UniProt Q13107)
T4 sequence (whole entry): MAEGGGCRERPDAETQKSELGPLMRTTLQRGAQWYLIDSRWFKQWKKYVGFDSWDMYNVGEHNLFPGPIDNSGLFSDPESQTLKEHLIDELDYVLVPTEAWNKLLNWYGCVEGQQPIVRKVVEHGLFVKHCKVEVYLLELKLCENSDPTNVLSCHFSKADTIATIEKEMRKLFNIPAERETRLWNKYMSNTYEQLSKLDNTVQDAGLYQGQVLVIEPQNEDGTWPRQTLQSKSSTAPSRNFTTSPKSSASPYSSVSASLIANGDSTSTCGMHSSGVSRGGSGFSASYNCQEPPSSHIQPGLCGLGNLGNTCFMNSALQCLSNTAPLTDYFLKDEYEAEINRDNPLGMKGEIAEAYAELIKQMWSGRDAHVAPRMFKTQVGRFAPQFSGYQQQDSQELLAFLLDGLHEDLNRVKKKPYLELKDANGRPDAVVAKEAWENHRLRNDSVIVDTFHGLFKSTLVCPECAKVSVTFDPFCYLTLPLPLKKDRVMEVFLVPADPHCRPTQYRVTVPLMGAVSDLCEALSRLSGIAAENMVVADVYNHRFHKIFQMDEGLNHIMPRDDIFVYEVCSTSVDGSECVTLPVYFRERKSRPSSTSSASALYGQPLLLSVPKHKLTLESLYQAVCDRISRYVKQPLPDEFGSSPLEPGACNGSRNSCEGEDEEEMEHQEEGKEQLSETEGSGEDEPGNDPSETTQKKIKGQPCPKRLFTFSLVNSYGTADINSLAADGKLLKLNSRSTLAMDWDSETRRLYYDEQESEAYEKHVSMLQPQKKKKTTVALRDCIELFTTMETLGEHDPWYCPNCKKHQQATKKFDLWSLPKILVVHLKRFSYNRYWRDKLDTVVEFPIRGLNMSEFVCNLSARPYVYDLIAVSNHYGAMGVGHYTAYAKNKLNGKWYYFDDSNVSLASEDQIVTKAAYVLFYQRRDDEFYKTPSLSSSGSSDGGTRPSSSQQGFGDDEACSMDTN
Method in brief: as §1

Measured: log2 ratio of Biotin-Ahx-Ub-VS probe labelling

USP34, sequence (Q70CQ2 whole entry, the tested form may be a part): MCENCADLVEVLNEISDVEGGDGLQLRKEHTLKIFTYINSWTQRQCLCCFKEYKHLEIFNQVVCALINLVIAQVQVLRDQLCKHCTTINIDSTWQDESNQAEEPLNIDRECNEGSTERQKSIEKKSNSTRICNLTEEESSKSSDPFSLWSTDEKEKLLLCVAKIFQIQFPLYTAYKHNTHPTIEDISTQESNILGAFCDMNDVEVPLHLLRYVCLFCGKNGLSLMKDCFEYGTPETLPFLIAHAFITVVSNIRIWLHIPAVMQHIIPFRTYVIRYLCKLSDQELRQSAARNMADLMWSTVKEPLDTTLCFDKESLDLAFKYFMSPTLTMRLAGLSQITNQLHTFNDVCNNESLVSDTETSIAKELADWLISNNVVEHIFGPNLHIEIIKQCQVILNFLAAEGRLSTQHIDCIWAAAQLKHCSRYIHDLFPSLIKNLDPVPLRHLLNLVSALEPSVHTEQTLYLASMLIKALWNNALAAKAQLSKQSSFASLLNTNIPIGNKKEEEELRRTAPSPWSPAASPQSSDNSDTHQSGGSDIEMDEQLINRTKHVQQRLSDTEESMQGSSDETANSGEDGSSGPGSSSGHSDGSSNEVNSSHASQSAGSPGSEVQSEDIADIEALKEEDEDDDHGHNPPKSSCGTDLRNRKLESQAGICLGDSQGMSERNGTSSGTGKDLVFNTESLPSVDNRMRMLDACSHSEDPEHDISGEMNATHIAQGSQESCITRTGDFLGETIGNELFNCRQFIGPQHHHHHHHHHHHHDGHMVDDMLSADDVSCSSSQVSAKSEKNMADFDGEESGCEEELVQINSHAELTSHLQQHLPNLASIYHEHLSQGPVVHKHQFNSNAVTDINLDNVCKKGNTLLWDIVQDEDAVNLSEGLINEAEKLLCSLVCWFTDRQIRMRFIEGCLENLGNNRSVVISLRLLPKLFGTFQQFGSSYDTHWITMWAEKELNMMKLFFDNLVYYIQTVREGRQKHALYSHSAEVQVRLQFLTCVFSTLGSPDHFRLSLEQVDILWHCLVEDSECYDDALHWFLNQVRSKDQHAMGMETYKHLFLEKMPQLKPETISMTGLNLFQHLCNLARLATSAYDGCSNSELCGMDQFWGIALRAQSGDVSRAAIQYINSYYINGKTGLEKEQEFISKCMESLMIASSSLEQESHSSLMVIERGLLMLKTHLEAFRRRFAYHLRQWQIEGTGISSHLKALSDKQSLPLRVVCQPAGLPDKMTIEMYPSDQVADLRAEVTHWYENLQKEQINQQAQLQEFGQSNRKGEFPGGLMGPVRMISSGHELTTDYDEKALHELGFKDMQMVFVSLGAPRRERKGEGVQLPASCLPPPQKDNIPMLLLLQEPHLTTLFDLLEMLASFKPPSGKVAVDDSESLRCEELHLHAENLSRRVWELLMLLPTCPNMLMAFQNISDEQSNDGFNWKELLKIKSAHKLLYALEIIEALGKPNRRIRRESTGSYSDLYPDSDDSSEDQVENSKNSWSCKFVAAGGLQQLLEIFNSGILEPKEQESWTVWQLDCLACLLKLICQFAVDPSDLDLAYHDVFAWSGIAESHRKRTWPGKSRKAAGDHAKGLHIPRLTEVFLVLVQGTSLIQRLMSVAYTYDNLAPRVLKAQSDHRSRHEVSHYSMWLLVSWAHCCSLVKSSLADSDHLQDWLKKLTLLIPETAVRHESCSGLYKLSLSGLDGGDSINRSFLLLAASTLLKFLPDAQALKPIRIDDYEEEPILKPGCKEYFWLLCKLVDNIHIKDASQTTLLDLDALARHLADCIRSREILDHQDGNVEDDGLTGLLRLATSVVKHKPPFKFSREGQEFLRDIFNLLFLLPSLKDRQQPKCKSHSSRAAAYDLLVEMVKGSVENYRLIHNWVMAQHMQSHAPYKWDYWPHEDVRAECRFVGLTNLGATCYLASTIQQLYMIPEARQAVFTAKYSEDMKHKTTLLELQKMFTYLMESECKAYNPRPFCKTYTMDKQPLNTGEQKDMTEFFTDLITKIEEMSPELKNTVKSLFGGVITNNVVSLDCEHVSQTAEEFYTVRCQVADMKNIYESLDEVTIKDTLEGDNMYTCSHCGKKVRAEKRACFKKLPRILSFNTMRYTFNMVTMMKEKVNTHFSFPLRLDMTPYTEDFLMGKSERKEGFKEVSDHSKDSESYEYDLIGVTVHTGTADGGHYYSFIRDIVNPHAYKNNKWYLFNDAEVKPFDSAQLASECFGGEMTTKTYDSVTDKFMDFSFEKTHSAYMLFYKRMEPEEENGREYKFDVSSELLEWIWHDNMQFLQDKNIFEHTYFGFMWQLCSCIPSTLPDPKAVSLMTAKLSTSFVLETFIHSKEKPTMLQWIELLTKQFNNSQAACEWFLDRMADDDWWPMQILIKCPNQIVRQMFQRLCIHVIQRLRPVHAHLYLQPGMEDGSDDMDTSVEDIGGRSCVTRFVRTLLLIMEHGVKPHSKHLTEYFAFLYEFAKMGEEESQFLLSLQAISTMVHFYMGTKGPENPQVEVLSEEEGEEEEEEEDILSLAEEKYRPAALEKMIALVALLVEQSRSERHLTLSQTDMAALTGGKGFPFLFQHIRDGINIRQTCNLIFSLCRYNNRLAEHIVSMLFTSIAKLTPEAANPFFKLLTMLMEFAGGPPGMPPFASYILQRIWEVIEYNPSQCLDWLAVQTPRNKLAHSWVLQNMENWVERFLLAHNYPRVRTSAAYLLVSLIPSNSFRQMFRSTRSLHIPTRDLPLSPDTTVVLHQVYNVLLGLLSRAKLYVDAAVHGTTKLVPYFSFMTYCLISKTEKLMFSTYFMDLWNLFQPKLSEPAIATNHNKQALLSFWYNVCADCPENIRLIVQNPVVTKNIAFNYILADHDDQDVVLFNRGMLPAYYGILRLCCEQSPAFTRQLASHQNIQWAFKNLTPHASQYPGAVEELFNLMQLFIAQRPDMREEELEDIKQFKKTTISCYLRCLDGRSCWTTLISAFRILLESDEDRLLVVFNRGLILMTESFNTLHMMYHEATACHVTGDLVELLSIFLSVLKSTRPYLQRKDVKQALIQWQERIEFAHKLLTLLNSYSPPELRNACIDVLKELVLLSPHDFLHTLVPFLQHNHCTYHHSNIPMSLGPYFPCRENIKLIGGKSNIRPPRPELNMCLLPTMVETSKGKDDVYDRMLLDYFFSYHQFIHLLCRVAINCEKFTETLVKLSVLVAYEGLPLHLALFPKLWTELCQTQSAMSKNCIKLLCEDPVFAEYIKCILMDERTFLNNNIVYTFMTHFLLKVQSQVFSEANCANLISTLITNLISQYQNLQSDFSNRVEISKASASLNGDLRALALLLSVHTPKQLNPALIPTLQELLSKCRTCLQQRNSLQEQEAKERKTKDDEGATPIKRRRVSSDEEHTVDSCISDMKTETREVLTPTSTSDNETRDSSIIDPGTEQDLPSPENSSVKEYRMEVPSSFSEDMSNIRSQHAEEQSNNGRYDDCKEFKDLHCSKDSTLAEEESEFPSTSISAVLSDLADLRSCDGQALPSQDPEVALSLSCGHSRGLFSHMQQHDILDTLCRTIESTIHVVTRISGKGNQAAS

O=C(CCl)Nc1cccc(NC(=O)c2ccccc2)c1
inactive: USP34 0.0355 | USP36 -0.11 | USP38 0.15 | USP39 0.0551 | USP4 0.199
